Active and inactive are the calls of the source.
What was measured:
[1] = small molecules captured by biotinylated probe aFSTL3 – biochemical, small-molecule microarray, fluorescence 635/667, stem cell growth factor project, primary screen (AID 1064); conditions: higher = more signal;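 note: measures binding of the biotinylated anti-FSTL3 antibody to printed compounds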
[2] = binders from COS7 lysate, DM2A8 probe, primary screen, torsin A project, cell lysate, small-molecule microarray, fluorescence 635/667 (AID 1065); conditions: higher = more signal, COS7 lysate expressing mutant human TOR1A
[3] = small molecules captured by biotinylated probe aFGF2 – biochemical, small-molecule microarray, fluorescence 635/667, stem cell growth factor project, primary screen (AID 1067); conditions: higher = more signal;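 note: measures binding of biotinylated aFGF2 protein to printed compounds on slides; z-score merges feature fluorescence and signal-to-noise across triplicate slides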
[4] = small molecules captured by biotinylated probe aFGF10 – biochemical, small-molecule microarray, fluorescence 635/667, stem cell growth factor project, primary screen (AID 1071); conditions: higher = more signal;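 note: score merges 667 nm spot intensity and signal to noise from triplicate slides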
[5] = molecular target: Neurogenic locus notch homolog protein 2 (Homo sapiens) (UniProt Q04721); experiment: small molecules binding Notch2 protein – biochemical, small-molecule microarray, 635 nm fluorescence, stem cell growth factors, primary screen (AID 1073); conditions: higher = more signal
[6] = molecular target: Pro-neuregulin-1, membrane-bound isoform (Homo sapiens) (UniProt Q02297); experiment: small molecules binding neuregulin-1 protein – biochemical, small-molecule microarray, fluorescence 635/667, psychiatric disease protein project, primary screen (AID 1075); conditions: NRG1 binding, 635 nm fluorescence, higher = more signal;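 note: score combines 667 nm spot fluorescence with signal to noise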
[7] = test system: Neuregulin-1 EGF-like domain; experiment: small molecules binding NRG1 EGF domain – biochemical, small-molecule microarray, 635 nm fluorescence, primary screen (AID 1081); conditions: higher = more signal;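 note: binding of the protein to compounds printed on small-molecule microarray slides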
[8] = FRG1 expression reporter modulators in myotubes – cell-based, C2C12 myotubes, firefly/Renilla luciferase, luminescence, FRG1 inhibition for FSHD, primary screen (AID 1084); conditions: FRG1 promoter luciferase, higher = more signal, called active from +8 up or from −8 down
[9] = small molecules captured by biotinylated probe aFST – biochemical, small-molecule microarray, fluorescence 635/667, stem cell growth factor project, primary screen (AID 1086); conditions: higher = more signal;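 note: score merges 667 nm fluorescence with signal-to-noise of each printed compound spot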
[10] = binders of probe aHhip on microarray, primary screen, stem cell growth factor project, biochemical, small-molecule microarray, fluorescence 635/667 (AID 1087); conditions: higher = more signal;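 note: score merges spot fluorescence at 667nm with spot signal to noise ratio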

Sequence of Neurogenic locus notch homolog protein 2 (Homo sapiens) (Q04721 whole entry, looked up, canonical isoform): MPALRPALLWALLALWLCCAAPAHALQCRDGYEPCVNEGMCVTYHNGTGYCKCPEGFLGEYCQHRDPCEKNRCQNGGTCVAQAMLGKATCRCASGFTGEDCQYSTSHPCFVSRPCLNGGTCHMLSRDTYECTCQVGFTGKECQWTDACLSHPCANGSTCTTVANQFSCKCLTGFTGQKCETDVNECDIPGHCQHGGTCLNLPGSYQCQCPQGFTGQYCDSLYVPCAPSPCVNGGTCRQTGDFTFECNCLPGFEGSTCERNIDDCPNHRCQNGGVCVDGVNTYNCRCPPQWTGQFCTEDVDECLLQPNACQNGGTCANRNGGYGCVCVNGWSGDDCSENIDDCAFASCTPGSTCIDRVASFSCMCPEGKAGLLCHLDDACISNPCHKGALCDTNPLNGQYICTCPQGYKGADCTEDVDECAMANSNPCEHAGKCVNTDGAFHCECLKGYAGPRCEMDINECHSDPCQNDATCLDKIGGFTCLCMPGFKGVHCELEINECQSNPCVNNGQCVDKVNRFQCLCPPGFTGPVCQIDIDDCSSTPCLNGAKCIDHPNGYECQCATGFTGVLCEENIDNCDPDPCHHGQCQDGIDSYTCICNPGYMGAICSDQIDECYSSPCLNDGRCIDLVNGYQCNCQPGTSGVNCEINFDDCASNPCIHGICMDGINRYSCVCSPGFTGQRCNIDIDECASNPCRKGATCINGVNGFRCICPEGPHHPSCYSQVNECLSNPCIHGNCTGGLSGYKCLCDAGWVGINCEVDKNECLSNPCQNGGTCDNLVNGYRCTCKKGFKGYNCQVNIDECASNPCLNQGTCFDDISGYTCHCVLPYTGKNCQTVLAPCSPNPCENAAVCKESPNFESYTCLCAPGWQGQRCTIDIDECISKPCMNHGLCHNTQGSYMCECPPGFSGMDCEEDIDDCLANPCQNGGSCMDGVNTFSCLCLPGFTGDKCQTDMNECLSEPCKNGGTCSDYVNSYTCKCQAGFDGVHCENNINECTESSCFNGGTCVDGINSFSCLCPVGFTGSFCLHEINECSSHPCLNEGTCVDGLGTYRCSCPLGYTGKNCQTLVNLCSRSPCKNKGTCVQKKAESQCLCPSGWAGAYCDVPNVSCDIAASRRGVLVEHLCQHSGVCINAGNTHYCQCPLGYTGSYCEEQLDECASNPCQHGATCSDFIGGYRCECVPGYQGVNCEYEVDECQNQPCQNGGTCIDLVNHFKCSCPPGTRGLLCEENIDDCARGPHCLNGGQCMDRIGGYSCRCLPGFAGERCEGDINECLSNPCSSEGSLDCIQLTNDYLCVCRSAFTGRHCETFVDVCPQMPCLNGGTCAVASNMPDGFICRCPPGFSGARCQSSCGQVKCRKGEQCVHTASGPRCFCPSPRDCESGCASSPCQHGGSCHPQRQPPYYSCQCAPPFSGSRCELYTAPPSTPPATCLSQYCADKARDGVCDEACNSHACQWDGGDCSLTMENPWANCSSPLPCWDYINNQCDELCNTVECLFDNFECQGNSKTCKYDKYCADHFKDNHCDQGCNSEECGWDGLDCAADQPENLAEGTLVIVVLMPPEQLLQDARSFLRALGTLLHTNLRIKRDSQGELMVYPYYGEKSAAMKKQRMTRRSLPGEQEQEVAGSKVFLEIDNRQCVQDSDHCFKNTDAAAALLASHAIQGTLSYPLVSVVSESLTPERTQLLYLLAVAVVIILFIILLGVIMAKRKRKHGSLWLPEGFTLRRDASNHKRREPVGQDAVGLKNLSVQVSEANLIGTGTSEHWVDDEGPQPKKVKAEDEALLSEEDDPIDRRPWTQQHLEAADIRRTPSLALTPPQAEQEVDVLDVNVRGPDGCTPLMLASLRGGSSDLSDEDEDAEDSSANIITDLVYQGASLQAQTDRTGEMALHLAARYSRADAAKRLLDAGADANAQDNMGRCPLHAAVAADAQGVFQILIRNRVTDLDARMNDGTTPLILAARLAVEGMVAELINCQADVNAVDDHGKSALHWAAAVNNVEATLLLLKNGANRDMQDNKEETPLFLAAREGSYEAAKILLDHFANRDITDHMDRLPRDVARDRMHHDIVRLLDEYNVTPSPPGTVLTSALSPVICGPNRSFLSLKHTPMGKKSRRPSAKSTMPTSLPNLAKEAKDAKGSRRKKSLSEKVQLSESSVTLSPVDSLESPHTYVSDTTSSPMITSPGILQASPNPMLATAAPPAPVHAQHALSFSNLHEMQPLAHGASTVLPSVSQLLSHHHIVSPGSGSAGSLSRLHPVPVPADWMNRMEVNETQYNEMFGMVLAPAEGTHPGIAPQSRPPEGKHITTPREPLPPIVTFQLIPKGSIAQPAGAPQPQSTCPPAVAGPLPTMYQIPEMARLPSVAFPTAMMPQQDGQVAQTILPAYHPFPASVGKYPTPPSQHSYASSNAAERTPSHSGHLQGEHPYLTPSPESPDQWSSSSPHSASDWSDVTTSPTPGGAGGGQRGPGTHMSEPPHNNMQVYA
Sequence of Pro-neuregulin-1, membrane-bound isoform (Homo sapiens) (Q02297 whole entry, looked up, the tested form may be a part, canonical isoform): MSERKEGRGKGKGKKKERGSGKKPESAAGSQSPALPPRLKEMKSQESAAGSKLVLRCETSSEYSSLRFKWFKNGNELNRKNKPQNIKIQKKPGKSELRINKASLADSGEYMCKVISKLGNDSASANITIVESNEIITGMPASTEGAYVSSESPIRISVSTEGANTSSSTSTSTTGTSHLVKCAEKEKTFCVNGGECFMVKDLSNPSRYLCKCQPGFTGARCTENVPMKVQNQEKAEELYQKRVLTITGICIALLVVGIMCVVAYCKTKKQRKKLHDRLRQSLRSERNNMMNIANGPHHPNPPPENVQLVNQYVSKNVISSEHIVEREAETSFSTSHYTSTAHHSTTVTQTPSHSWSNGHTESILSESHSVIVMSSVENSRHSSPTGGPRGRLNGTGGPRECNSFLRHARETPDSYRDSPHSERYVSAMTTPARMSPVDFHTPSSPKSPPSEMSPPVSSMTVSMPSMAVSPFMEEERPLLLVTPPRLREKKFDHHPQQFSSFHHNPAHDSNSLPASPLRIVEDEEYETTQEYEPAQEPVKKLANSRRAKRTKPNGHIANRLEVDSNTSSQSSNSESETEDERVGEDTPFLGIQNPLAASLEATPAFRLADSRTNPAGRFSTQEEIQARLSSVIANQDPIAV

Row | SMILES | composite z-score [1] | composite z-score [2] | composite z-score [3] | composite z-score [4] | composite z-score [5] | composite z-score [6] | composite z-score [7] | z-score [8] | composite z-score [9] | composite z-score [10]
1 | COC(=O)[C@@]1(Cc2ccc(OC)cc2)[C@H]2c3cc(C(=O)N4CCCC4)n(Cc4ccc(S(C)(=O)=O)cc4)c3C[C@H]2CN1C(=O)c1ccccc1 | 0.438 | -0.208 | 0.296 | 0.587 | 1.59 | 2.07 | 1.31 | 0.862 (inactive) | 1.25 | 0.0053
2 | [N-]=[N+]=Nc1ccccc1C[C@]1(C(=O)NCc2ccccc2)COC(c2ccc(OCCCO)cc2)=N1 | 0.191 | 0.666 | 0.113 | 1.27 | 0.777 | 1.24 | 1.21 | -1.36 (inactive) | 0.892 | -0.207
3 | NCCCCCNC(=O)[C@H]1C[C@H]2C(=O)N[C@@H](Cc3ccccc3)C(=O)N2[C@H]1c1ccc(O)cc1 | 2.14 | -0.045 | 0.175 | 0.199 | 0.685 | 1.73 | 0.573 | 0.902 (inactive) | 1.46 | 0.883
4 | COCCCNC(=O)[C@@H]1c2ccccc2C(=O)N(C2Cc3ccccc3C2)[C@H]1c1ccc(CO)cc1 | -0.0989 | 0.703 | -0.151 | 0.0338 | -0.0746 | 0.209 | 1.4 | 0.0504 (inactive) | 0.506 | -0.137
5 | CC(C)C[C@@H]1NC(=O)[C@@]23C(=O)N[C@@H](Cc4ccccc4)C2[C@H](C)[C@@]2(C)O[C@H]2C3/C=C/C/C=C\CNC(=O)[C@@H](C)NC1=O (stereo not given in full) | -0.296 | 0.183 | -0.0963 | 0.392 | -0.211 | 1.1 | -0.483 | 0.677 (inactive) | -0.414 | -0.12
6 | COc1cccc(/C=C(\C#N)C(=O)Nc2c(C)n(C)n(-c3ccccc3)c2=O)c1 | -0.408 | 0.251 | -0.107 | 0.324 | 0.694 | 1.06 | 1.1 | -0.496 (inactive) | 0.336 | -0.216
7 | CCCCC(=C=CC[C@H](O)c1ccc(OCCO)cc1)C[C@H](O)c1cc(Cl)cc(Cl)c1O | -0.268 | 0.092 | -0.186 | 0.214 | 0.323 | 1.05 | 0.965 | -2 (inactive) | 0.236 | -0.264
8 | Cc1cccc([C@H]2C[C@H]3C(Br)=C[C@@H]2C(=O)[C@]32CO2)c1 | 0.165 | 0.0316 | -0.182 | -0.228 | -0.0632 | -0.424 | -0.779 | 1.02 (inactive) | -0.264 | -0.0169
9 | COCCCNC(=O)[C@@]1(Sc2ccc(C)cc2)CC(=O)N(Cc2ccccc2Cl)[C@@H]1c1ccc(CO)cc1I | 0.386 | -0.983 | -0.191 | -0.304 | -0.911 | 1.08 | 0.449 | -2.5 (inactive) | -0.431 | -0.0994
10 | [N-]=[N+]=NCc1ccccc1[C@H]1OC(c2ccc(OCCCO)cc2)=N[C@@]1(CCS(=O)(=O)c1ccccc1)C(=O)NCc1ccccc1 | 0.174 | 0.447 | 0.138 | 0.914 | 1.53 | 1.33 | 1.24 | -1.68 (inactive) | 0.981 | 1.05
11 | O=C(O)[C@H]1C[C@H]2C(=O)N[C@@H](Cc3ccccc3)C(=O)N2[C@H]1c1cccc(OCCO)c1 | 0.07 | 0.96 | -0.0246 | 0.495 | -0.116 | 0.154 | 1.44 | 5.68 (inactive) | 0.309 | 0.188
12 | COc1cc(NN2C(C(O)c3ccccc3)C=CC3C(=O)N(C)C(=O)C32)cc(OC)c1OC (stereo not given) | 0.0217 | 0.48 | 0.0074 | 0.371 | 1.34 | 1.88 | 1.36 | 0.359 (inactive) | 0.4 | -0.0672
13 | CCOC(=O)C[C@H]1[C@H](OC(=O)c2ccc(-c3ccccc3)cc2)[C@@H](NC(=O)CC(C)C)c2cc(OCCCO)ccc2N1C(=O)c1ccccc1 | -0.308 | -0.288 | -0.0236 | 0.311 | 0.623 | -0.037 | 0.648 | -0.165 (inactive) | 0.547 | -0.217
14 | Cc1nc2cc(Br)ccc2c(=O)n1Cc1cccc(O)c1 | -0.473 | 0.116 | 0.0275 | 0.659 | 0.418 | -0.134 | 1.06 | 0.156 (inactive) | 0.314 | 0.409
15 | C=C[C@@H](OC)[C@H](OC(=O)Nc1ccc(OC)cc1)c1ccc(OC)c(O)c1 | 0.54 | -0.998 | -0.087 | -0.624 | -1.06 | -0.401 | 1.23 | 3.56 (inactive) | -0.857 | 0.0505
16 | CCOC(=O)C1=CC[C@@H](c2ccccc2)N(S(=O)(=O)c2ccc(C)cc2)[C@H]1C=Cc1ccccc1 | 0.162 | -0.0855 | -0.04 | 0.694 | 0.471 | 0.941 | 0.918 | -3.49 (inactive) | 0.47 | 0.0373

Row | SMILES | composite z-score [1] | composite z-score [2] | composite z-score [3] | composite z-score [4] | composite z-score [5] | composite z-score [6] | composite z-score [7] | z-score [8] | composite z-score [9] | composite z-score [10]
17 | CN(C)CCCCCCNC(=O)[C@@H]1C[C@@H]2C(=O)N[C@@H](CCCCN)C(=O)N2[C@@H]1c1ccc(O)cc1 | 3.77 | 1.82 | 0.939 | 1.2 | 1.65 | 2.91 | 1.53 | 0.918 (inactive) | 3.81 | 3.69
18 | Cc1ccc(S[C@]2(C(=O)NC(C)C)CC(=O)N(Cc3ccccc3Cl)[C@@H]2c2ccc(CO)cc2)cc1 | 0.827 | -1.59 | -0.0474 | -0.519 | -0.266 | 1.03 | 1.37 | -3.34 (inactive) | -0.519 | -0.169
19 | CC(C)C[C@@H]1NC(=O)[C@H]2C[C@@H](C(=O)NCCCCCN)[C@@H](c3cccc(OCCO)c3)N2C1=O | 0.721 | -0.1 | -0.107 | 0.0414 | -0.182 | 0.896 | 1.24 | -0.599 (inactive) | -0.565 | -0.0645
20 | [N-]=[N+]=NCc1ccccc1C[C@@]1(C(=O)N2CCCCC2)N=C(c2ccc(OCCCO)cc2)O[C@@H]1c1ccccc1CN=[N+]=[N-] | 0.319 | 1.42 | 0.0234 | 0.144 | 1.14 | 0.698 | 0.901 | -3.69 (inactive) | 0.828 | -0.177
21 | CC(C)[C@H]1NC(=O)[C@@]23C(=O)N[C@@H](Cc4ccccc4)C2[C@H](C)[C@@]2(C)O[C@H]2C3/C=C/C/C=C\CNC(=O)[C@H](Cc2ccccc2)NC1=O (stereo not given in full) | -0.264 | 0.425 | -0.0462 | 1.01 | 0.878 | 0.781 | 0.957 | 0.304 (inactive) | 0.353 | 0.235
22 | CCCNC(=O)[C@@]1(C)c2ccccc2C(=O)N(Cc2ccccc2)[C@H]1c1ccc(CO)cc1 | 1.93 | -0.685 | 0.12 | 1.32 | -1.28 | 1.97 | 0.974 | -1.98 (inactive) | 0.476 | 0.106
23 | CCOC(=O)C1=C[C@@H](c2ccccc2)N(S(=O)(=O)c2ccc(C)cc2)[C@H]1c1ccccc1 | 0.119 | -0.137 | -0.0659 | 0.21 | 0.917 | 0.442 | 0.296 | -0.401 (inactive) | 0.171 | -0.0994
24 | COc1cc(C(O)C2C=CC3C(=O)N(Cc4ccccc4)C(=O)C3N2n2cnnc2)cc(OC)c1OC (stereo not given) | -0.246 | 0.606 | 0.133 | 0.537 | 1.49 | 0.332 | 1.14 | -1.7 (inactive) | 0.39 | -0.0867
25 | CN1C(=O)[C@@H]2[C@@H](CC(COc3ccccc3)=C([C@H](O)CCc3ccccc3)[C@@H]2CO)C1=O | -0.138 | 0.342 | -0.103 | -0.195 | -0.492 | -0.207 | -0.0233 | -2.39 (inactive) | -0.167 | -0.236
26 | COc1ccc(C#Cc2ccc3c(c2)[C@]2(C(=O)N3)[C@H](c3ccc(OCCO)cc3)N3[C@H](c4ccccc4)[C@H](c4ccccc4)OC(=O)[C@H]3[C@@H]2C(=O)N2CCc3cc(OC)c(OC)cc3C2)cc1 | -0.253 | 0.447 | -0.0746 | 0.862 | 1.2 | 1.78 | 1.16 | 1.14 (inactive) | 0.0959 | -0.623
27 | COCCOC(=O)N1C(=O)[C@@]2(c3cc(C#Cc4ccc(OC)cc4)ccc31)[C@H](c1ccc(OCCO)cc1)N1[C@H](c3ccccc3)[C@H](c3ccccc3)OC(=O)[C@H]1[C@@H]2C(=O)Nc1nc2ccccc2s1 | -0.118 | 0.247 | -0.0262 | 0.39 | 1.21 | 0.864 | 0.718 | 2.99 (inactive) | -0.0352 | 0.0695
28 | C=CCC(OC(C)=O)[C@@H]1[C@@H](N(Cc2ccc(-c3ccccc3)cc2)C(=O)c2ccc(C)cc2)c2cc(OCCCO)ccc2N1C(=O)Cc1ccc2ccccc2c1 (stereo not given in full) | -0.377 | -0.221 | -0.107 | 0.0733 | 0.0573 | -0.283 | -0.422 | -2.08 (inactive) | 0.203 | -0.134
29 | C=C(/C(=C/C[C@H](OC(=O)c1ccncc1)c1ccccc1OCCO)c1cnc2ccccc2c1)C(C)C | -0.145 | 0.763 | -0.0316 | 1.18 | 1.55 | 1.01 | 1.22 | -0.0406 (inactive) | 0.853 | -0.112
30 | COC(=O)[C@@]1(Cc2ccc(F)cc2)[C@H]2c3cc(C(=O)N(C)C)n(Cc4ccc(O)c(OC)c4)c3C[C@H]2CN1C(=O)c1ccccc1 | 0.129 | 0.196 | 0.0398 | 0.531 | 1.35 | 1.26 | 0.786 | 2.98 (inactive) | 0.675 | 1.17
31 | C=C(COC)/C(=C/C[C@@H](OC(=O)c1ccncc1)c1ccccc1OCCO)c1cc(C(=O)OC)ccc1OC | 0.232 | -0.72 | -0.0718 | 0.263 | -0.381 | -0.33 | 0.851 | -1.87 (inactive) | -0.3 | -0.0645
